Measured values taken from PMC4336329 (PLoS ONE, 2015).
In all, about 310,000 compounds went through this assay and about 14,000 (4.5%) showed an effect of 50% or more. The effect is printed as a negative number. The sample as a whole holds a higher share of strong results than the screen did.

The molecules below were run against human ether-à-go-go-related gene (hERG) potassium channel (human, UniProt Q12809) (assay: primary screen, population patch clamp on CHO cells stably expressing hERG; higher = less effect of the substance).
Chain of human ether-à-go-go-related gene (hERG) potassium channel (Q12809 whole entry, looked up): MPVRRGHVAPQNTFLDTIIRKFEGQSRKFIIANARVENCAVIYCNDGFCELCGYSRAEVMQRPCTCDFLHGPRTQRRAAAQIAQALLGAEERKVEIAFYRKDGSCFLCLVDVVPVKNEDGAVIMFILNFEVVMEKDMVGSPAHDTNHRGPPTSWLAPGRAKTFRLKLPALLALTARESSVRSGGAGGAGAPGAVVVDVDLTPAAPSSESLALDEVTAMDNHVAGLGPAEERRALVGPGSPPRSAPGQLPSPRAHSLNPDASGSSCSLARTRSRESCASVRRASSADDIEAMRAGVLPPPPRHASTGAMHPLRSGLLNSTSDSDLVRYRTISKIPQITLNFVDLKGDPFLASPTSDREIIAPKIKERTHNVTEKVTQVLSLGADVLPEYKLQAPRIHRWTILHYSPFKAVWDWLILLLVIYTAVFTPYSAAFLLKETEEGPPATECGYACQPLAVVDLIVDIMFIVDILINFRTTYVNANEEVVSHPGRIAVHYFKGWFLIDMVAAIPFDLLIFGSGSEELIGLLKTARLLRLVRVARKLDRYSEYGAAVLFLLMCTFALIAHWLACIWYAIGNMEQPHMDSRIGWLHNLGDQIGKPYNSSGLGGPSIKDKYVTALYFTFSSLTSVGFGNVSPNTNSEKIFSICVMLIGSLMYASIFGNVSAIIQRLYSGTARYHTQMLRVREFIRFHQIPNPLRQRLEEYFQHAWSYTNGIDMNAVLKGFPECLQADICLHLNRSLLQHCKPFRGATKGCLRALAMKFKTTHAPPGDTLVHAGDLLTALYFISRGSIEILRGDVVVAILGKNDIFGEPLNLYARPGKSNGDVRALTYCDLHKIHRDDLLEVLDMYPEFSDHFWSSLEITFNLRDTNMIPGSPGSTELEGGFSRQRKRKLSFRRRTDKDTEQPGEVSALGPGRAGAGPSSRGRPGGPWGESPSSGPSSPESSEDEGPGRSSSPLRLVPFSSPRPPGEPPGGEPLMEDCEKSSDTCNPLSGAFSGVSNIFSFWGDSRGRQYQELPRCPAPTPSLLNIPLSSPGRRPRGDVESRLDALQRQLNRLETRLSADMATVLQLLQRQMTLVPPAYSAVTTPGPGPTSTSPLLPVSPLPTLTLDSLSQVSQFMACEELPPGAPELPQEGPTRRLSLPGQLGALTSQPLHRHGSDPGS
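Note: peak tail current of the secondary pulse compared with the same well before compound.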

How did the “hERG current change (%, negative = inhibition) at 10uM” value turn out when `CC(NCC(O)COc1ccc2ccccc2c1)c1ccccc1.O=C(O)C(=O)O` (stereo not shown) was run?
The value was -44%.

With `CC(C)C1OC2(C)OC(=N)C1(C#N)C(C#N)(C#N)C2c1ccccc1` (stereo not shown) as the molecule, how does the “hERG current change (%, negative = inhibition) at 10uM” value read?
The value was 2.05%.

How did the “hERG current change (%, negative = inhibition) at 10uM” value turn out when `Cc1c(CCOC(=O)C2C3CC4CC(C3)CC2C4)sc[n+]1CC(=O)c1ccc(Br)cc1.[Br-]` (stereo not shown) was run?
The value was -31.4%.

For `Cc1c(C(=O)Nc2c(C)n(C)n(-c3ccccc3)c2=O)oc2ccc(Cl)cc12`, which “hERG current change (%, negative = inhibition) at 10uM” value is on record?
The value was -51.3%.

How did the “hERG current change (%, negative = inhibition) at 10uM” value turn out when `CC(C)c1nc(CNC(=O)C2CCC(=O)N(CCc3ccc(Cl)cc3)C2)no1` (stereo not shown) was run?
Its value is -27.6%.

For `CC12CCC(C(=O)NNC(=O)c3ccc(F)cc3)(OC1=O)C2(C)C` (stereo not shown), which “hERG current change (%, negative = inhibition) at 10uM” value is on record?
The value was 24.6%.

How did the “hERG current change (%, negative = inhibition) at 10uM” value turn out when `CCNc1nc(CSc2ccccc2)nc2sc(C)c(C)c12` was run?
Its value is 1.64%.

For `CCn1cc(C(=O)Nc2ccc(C)cc2[N+](=O)[O-])c(C)n1`, which “hERG current change (%, negative = inhibition) at 10uM” value is on record?
The value was 5.23%.

Which “hERG current change (%, negative = inhibition) at 10uM” value does the source give for `CN(C)CCCNc1c2c(nc3cc(-c4cccc(F)c4)nn13)CCC2` here?
Its value is -69.1%.

For `Cc1ccc(CSCC(=O)N(C)CC(=O)Nc2cccc(F)c2)cc1`, which “hERG current change (%, negative = inhibition) at 10uM” value is on record?
Its value is -17.5%.

How did the “hERG current change (%, negative = inhibition) at 10uM” value turn out when `c1ccc(Cc2nnc3sc(-c4ccccn4)nn23)cc1` was run?
The value was -6.6%.

`CC(OC(=O)CCc1nc2ccccc2c(=O)[nH]1)C(=O)c1ccc(C(C)(C)C)cc1` (stereo not shown) was tested. Which “hERG current change (%, negative = inhibition) at 10uM” value did it give?
The value was -12.3%.

For `Fc1ccc(CN2CCCN(Cc3nc(-c4ccc5c(c4)OCO5)no3)CC2)cc1`, which “hERG current change (%, negative = inhibition) at 10uM” value is on record?
The value was -62.2%.

`Cc1ccc(S(=O)(=O)N(C)C)cc1NC(=S)N(C)C1CCN(C)CC1` was tested. Which “hERG current change (%, negative = inhibition) at 10uM” value did it give?
The value was 16.2%.

For `CCCCc1c(O)nc(SCCN(C)C)n(-c2ccccc2)c1=O`, which “hERG current change (%, negative = inhibition) at 10uM” value is on record?
Its value is 10.1%.

Which “hERG current change (%, negative = inhibition) at 10uM” value does the source give for `CCc1ccccc1NC(=O)CCC(=O)N1CCSc2ccccc21` here?
The value was -14.7%.

For `C/C(CCc1ccco1)=N/NC(=O)CCC(=O)Nc1ccc(Br)cc1`, which “hERG current change (%, negative = inhibition) at 10uM” value is on record?
Its value is 10.2%.

`CCc1ccc(-c2cc3c(=O)n(CC(=O)NCCCN4CCC(Cc5ccccc5)CC4)nc(C)n3n2)cc1` was tested. Which “hERG current change (%, negative = inhibition) at 10uM” value did it give?
Its value is 2.48%.

Which “hERG current change (%, negative = inhibition) at 10uM” value does the source give for `Cc1cc(Oc2nnnn2-c2ccccc2)ccc1Cl` here?
Its value is -15.3%.

With `CCCCn1c(NC(=O)c2ccc(Br)o2)c(S(=O)(=O)c2ccccc2)c2nc3ccccc3nc21` as the molecule, how does the “hERG current change (%, negative = inhibition) at 10uM” value read?
Its value is -0.885%.

`CC(=O)Nc1ccc(NCc2ccc(C)s2)cc1` was tested. Which “hERG current change (%, negative = inhibition) at 10uM” value did it give?
The value was -3.79%.

`COc1ccccc1N1CCN(/N=C\C(Br)=C\c2ccccc2)CC1` was tested. Which “hERG current change (%, negative = inhibition) at 10uM” value did it give?
Its value is 10.2%.

`Cn1cc(P(=O)(N2CCOCC2)N2CCOCC2)cc1P(=S)(N1CCOCC1)N1CCOCC1` was tested. Which “hERG current change (%, negative = inhibition) at 10uM” value did it give?
The value was 16.6%.

How did the “hERG current change (%, negative = inhibition) at 10uM” value turn out when `CC(C)Oc1ccc(S(=O)(=O)N2CCOCC2)cc1NC(=O)c1cc([N+](=O)[O-])ccc1N1CCOCC1` was run?
The value was -45.7%.

Which “hERG current change (%, negative = inhibition) at 10uM” value does the source give for `COc1ccccc1C1c2ccc3ccccc3c2Oc2ncn(CCN(C)C)c(=N)c21` (stereo not shown) here?
Its value is -61.8%.

For `CSc1cccc(NC(=O)COC(=O)C2CCN(S(=O)(=O)c3ccccc3)CC2)c1`, which “hERG current change (%, negative = inhibition) at 10uM” value is on record?
Its value is 4.09%.

For `COCCn1c(SCC(=O)N(C(C)C)C(C)C)nnc1-c1cc2ccccc2cc1O`, which “hERG current change (%, negative = inhibition) at 10uM” value is on record?
Its value is -15.8%.

`Cc1ccc(C(=O)N2CCCCC2)cc1S(=O)(=O)N1CCCC1` was tested. Which “hERG current change (%, negative = inhibition) at 10uM” value did it give?
Its value is 5.55%.

With `Cc1cc(C)cc(-n2ccnc2SCC(=O)Nc2ccc3c(c2)OCCO3)c1` as the molecule, how does the “hERG current change (%, negative = inhibition) at 10uM” value read?
Its value is -14.2%.

Which “hERG current change (%, negative = inhibition) at 10uM” value does the source give for `Cc1oc2cc3oc(=O)c(CCC(=O)N4C[C@H]5C[C@@H](C4)c4cccc(=O)n4C5)c(C)c3cc2c1C` here?
The value was -54%.

With `Cc1ccc2c(c1)cc(CN(Cc1cccnc1)C(=O)c1ccccc1)c1nnnn12` as the molecule, how does the “hERG current change (%, negative = inhibition) at 10uM” value read?
The value was -78%.

For `COCC(C)OC(=O)C(C#N)c1nc2ccccc2nc1N1CCN(Cc2ccccc2)CC1` (stereo not shown), which “hERG current change (%, negative = inhibition) at 10uM” value is on record?
The value was -31%.

With `COC(=O)c1cc2occc2n1CC(=O)Nc1ccc(OC)c(OC)c1OC` as the molecule, how does the “hERG current change (%, negative = inhibition) at 10uM” value read?
Its value is 0.151%.

With `Cc1ccc(S(=O)(=O)N(C)C)cc1NC(=S)NCCc1ccccn1` as the molecule, how does the “hERG current change (%, negative = inhibition) at 10uM” value read?
The value was 24.2%.

For `O=C(/C=C/c1ccc(Cl)cc1)NC1CC2CCC1C2` (stereo not shown), which “hERG current change (%, negative = inhibition) at 10uM” value is on record?
The value was -53.1%.

`Cn1c(-c2cccc([N+](=O)[O-])c2)cnc1NCc1cccc([N+](=O)[O-])c1.O=C(O)C(=O)O` was tested. Which “hERG current change (%, negative = inhibition) at 10uM” value did it give?
Its value is -77.8%.

For `Cc1nnc(SCC(=O)Nc2ccccc2)n1CCc1ccccc1`, which “hERG current change (%, negative = inhibition) at 10uM” value is on record?
Its value is -33%.

For `O=C(c1ccc(-c2cccc(C(F)(F)F)c2)o1)N1CCOCC1`, which “hERG current change (%, negative = inhibition) at 10uM” value is on record?
The value was -21.8%.

`CC(/C=C1\SC(=S)N(CCC(=O)Nc2cccc(C(=O)O)c2)C1=O)=C\c1ccccc1` was tested. Which “hERG current change (%, negative = inhibition) at 10uM” value did it give?
The value was 10.9%.

For `COC(=O)c1cn(Cc2cccnc2)c(=O)c2ccccc12`, which “hERG current change (%, negative = inhibition) at 10uM” value is on record?
Its value is 3.15%.

Which “hERG current change (%, negative = inhibition) at 10uM” value does the source give for `Cc1ccc(C)c(NC(=O)NCCN2CCCCC2)c1` here?
Its value is -15.1%.

How did the “hERG current change (%, negative = inhibition) at 10uM” value turn out when `CC1CCc2c(sc(NC(=O)CN3CCN(C(=O)c4ccco4)CC3)c2C#N)C1` (stereo not shown) was run?
Its value is -41.5%.

`O=C(Nc1ccnn1C1CCN(Cc2ccc3nonc3c2)CC1)c1cccc(F)c1` was tested. Which “hERG current change (%, negative = inhibition) at 10uM” value did it give?
Its value is -37.4%.
